From PubChem BioAssay
In the library only some 3.3% were active in any assay of this set; here they are far more common.
PMP22 txn: modulators of PMP22 gene transcription in S16 Schwann cells. Potency, µM (series often up to 57.5 µM), for inactives: at the highest dose activity change, negative = inhibition, actives largely listed as inhibitors. AID 1508649. actives 2% (n = 43,000). S16 Pmp22-F2sN Schwann cells, FLuc/NLuc coincidence luminescence, 24 h; active = clear falling dose curves in both reporters; inconclusive = both reporters move, but less clearly or upward; inactive = either reporter flat; the % is the NLuc reporter signal; note: % is set by controls: 0 for no effect and ±100 for the full control effect
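qHTS, 1536-well. Cells seeded, compounds added by pin tool, 24 h 37C. Nano-Glo reagent 1 (lysis/FLuc), 10 min RT, read; Stop&Glo, 10 min RT, read NLuc.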
S16 viability: toxic to S16 Pmp22-F2sN Schwann cells; S16 Pmp22-F2sN Schwann cells viability, CellTiter-Glo, 24 h; Potency, µM (top dose mostly 57.5 µM), for the others: at the highest dose activity change, negative = cytotoxicity, most hits filed as cytotoxic; actives 0.48% (n = 43,000); AID 1508642; note: % is set by controls: 0 for no effect and ±100 for the full control effect; nearly all actives have a fitted effect of over 65% in size
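S16 Pmp22-F2sN Schwann cells (500-1,000/well) in phenol-red-free DMEM with 10% FBS received 23 nL compound by pin tool for 24 h at 37 °C. Viability was then read as CellTiter-Glo luminescence after 15 min at room temperature.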
pS6 MEF inh: mTORC1 pathway inhibition measured by phospho-rpS6; Tsc2-/- p53-/- MEF, phospho-rpS6 immunofluorescence/PI, 24 h; Potency, µM (series often up to 38.3 µM), inactives show at the top dose activity change, negative = inhibition, hits mostly inhibitors; actives 0.78% (n = 44,000); AID 493208;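 note: plate controls were DMSO for no effect and rapamycin for full effect; nearly all actives have a fitted effect of over 50% in size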
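Tsc2-/-, p53-/- MEFs (empty-vector stable line) in DMEM + 10% FBS were treated with compounds 24 h at 37 degree Celsius, fixed, and immunostained for phospho-rpS6 (Alexa-488) with propidium iodide counterstain. Laser-scanning cytometry gave % positive cells, normalized against 7.5 nM rapamycin and DMSO.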
HTT prom inh: HTT promoter inhibition; HEK293 HTT promoter firefly luciferase reporter, 24 h; Potency, µM (highest dose often 57.5 µM), for the others: at the highest dose activity change, negative = inhibition, usual class: inhibitors; actives 0.93% (n = 48,000); note: nearly all actives have a fitted effect of over 50% in size
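Firefly luciferase signal from promoter-reporter HEK293 cells was scaled between vehicle (0%) and zero RLU (-100%). Compounds were tested at final concentrations of up to 57.5 uM over 24 h at 37 degrees C. PTC124 at 50 uM final served as control inhibitor.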
HTT-AS act: activators of huntingtin-antisense promoter activity | HEK293 HTT-AS promoter firefly luciferase reporter, 24 h; response scale: percent change from vehicle, -100% = no light | Potency, µM (series often up to 57.5 µM), for the others: at the top dose activity change, positive = activation, hits mostly activators | actives 0.24% (n = 48,000) | AID 1508624; note: nearly all actives have a fitted effect of over 55% in size
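HEK293 Fluc reporter, 2,500 cells/well, 24 h pre-culture; cpds up to 57.5 uM final, 24 h 37 degrees C; Dual-Glo, 10 min RT; normalized vehicle = 0%, zero RLU = -100%.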
FH mod: Identification of activators of human fumarate hydratase by quantitative high-throughput screening | Potency, µM (series often up to 79.9 µM), for the others: top-dose activity change, negative = inhibition, most hits filed as inhibitors | Fumarate hydratase, mitochondrial (Homo sapiens), P07954 | FH coupled MDH/diaphorase resazurin fluorescence, 15 min | actives 0.22% (n = 54,000); note: % is set by controls: 0 for no effect and ±100 for the full control effect; the screen sought activators but most active calls are inhibition curves; nearly all actives have a fitted effect of over 45% in size
Target sequence (P07954 whole entry, looked up): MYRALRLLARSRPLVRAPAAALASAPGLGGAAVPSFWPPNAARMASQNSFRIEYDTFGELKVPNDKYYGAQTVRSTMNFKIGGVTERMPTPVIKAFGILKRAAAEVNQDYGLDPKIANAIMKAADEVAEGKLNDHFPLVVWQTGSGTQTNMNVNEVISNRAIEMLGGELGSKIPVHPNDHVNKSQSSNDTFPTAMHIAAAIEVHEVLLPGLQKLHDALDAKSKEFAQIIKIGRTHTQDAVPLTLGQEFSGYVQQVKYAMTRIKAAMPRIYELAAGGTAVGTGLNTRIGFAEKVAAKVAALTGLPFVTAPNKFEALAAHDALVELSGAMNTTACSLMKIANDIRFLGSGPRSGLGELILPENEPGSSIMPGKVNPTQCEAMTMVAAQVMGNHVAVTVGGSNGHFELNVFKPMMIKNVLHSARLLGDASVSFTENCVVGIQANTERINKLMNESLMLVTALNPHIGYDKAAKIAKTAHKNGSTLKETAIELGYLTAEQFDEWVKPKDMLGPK
The depositor's hits bear a star; ! = not active in a repeat; [ ] = remark or other dose. Unless noted, calls come from the whole dose curve; as a rule, active = well fitted curve in the direction sought with a large enough effect; inconclusive = small, poorly fitted or top-dose-only effect, or another doubt; inactive = no such curve, though single readings can be large; an effect the other way counts as inactive or inconclusive. Potency is the fitted concentration of half-maximal effect.

CCOCCCNC(=O)c1ccc(Cn2c(=O)c3cccn3c3cccnc32)cc1 was read as PMP22 txn 11.3µM*, S16 viability 21.3%, pS6 MEF inh -15.0%, HTT prom inh -24.4%, HTT-AS act -24.8% and FH mod 5.7%.
For COC(=O)c1c(-c2ccc(Cl)cc2)noc1N1CCN(c2ccc(OC)cc2)CC1 the results were PMP22 txn 5.97µM*, S16 viability inconclusive, pS6 MEF inh 1.5%, HTT prom inh 6.6%, HTT-AS act -4.7% and FH mod -3.3%.
For C[C@H]1C(=O)N2c3ccccc3[C@@]3(O)C[C@@H]4C(=O)N[C@](C)(c5nc6ccccc6c(=O)n54)N1[C@@H]23 the results were FH mod -0.6%[53.3 µM].
Screening O=C(Nc1nc2c(Cl)cccc2s1)c1ccc(S(=O)(=O)N2CCc3ccccc32)cc1 returned PMP22 txn -25.3%, S16 viability inconclusive, pS6 MEF inh -16.1%, HTT prom inh inconclusive, HTT-AS act -41.7% and FH mod -17.2%.
For O=C(Nc1ccc(F)cc1)c1ccc(Cn2nc(N3CCN(c4ccccc4)CC3)ccc2=O)o1 the results were PMP22 txn inconclusive, S16 viability inconclusive, pS6 MEF inh -21.9%, HTT prom inh 14.1µM*, HTT-AS act -42.0% and FH mod -26.1%.
`CC(C)(C)C1CCc2nc(NC(=O)c3cccc(Cl)c3)sc2C1` (centres undefined) gave PMP22 txn -9.3%, S16 viability inconclusive, pS6 MEF inh 2.5%, HTT prom inh 0.355µM*, HTT-AS act -75.7% and FH mod inconclusive.
CC(C)(O)C1CC=C(C(=O)OC[C@H]2O[C@@H](Oc3cc(C(=O)O)cc(O)c3O)[C@H](O)[C@@H](O)[C@@H]2O)CC1 (some centres undefined) was read as FH mod 1.6%[53.3 µM].
For O=C(O)c1ccc(-c2c[nH]c3ncc(-c4ccccc4)cc23)cc1C1CCCC1 the results were HTT prom inh -18.0%, HTT-AS act -11.3% and FH mod 31.6µM*!.
`NCC(CNc1nc(Nc2cccc(NC(=O)N3CCCC3)c2)ncc1I)C(=O)c1cccs1` (centres undefined) gave FH mod -0.2%.
CN(CCCNC(=O)c1cc2c(Cl)nc3ccccc3c2s1)Cc1ccccc1 was read as PMP22 txn inconclusive, S16 viability inconclusive, pS6 MEF inh 13.1µM*, HTT prom inh -9.1%, HTT-AS act -23.2% and FH mod 0.3%.
Screening Cc1cccc(C2CC(=O)Nc3cc4c(cc32)OCO4)c1 (centres undefined) returned PMP22 txn inconclusive, S16 viability -3.9%, pS6 MEF inh -12.4%, HTT prom inh inconclusive, HTT-AS act -42.0% and FH mod -13.2%.
CC(C)(C)C1CCc2nc(NC(=O)c3ccc([N+](=O)[O-])cc3)sc2C1 (centres undefined) was read as PMP22 txn 6.5%, S16 viability inconclusive, pS6 MEF inh -7.9%, HTT prom inh inconclusive, HTT-AS act -33.2% and FH mod -7.4%.
`COC1(CC(C)C)NC(=O)C(O)(Cc2ccccc2)NC1=O` (centres undefined) gave FH mod 5.5%[53.3 µM].
`CNC(=O)c1cc2c(n(-c3ccc(C)cc3)c1=O)CC(C)(C)CC2=O` gave PMP22 txn -6.7%, S16 viability 11.5%, pS6 MEF inh -4.0%, HTT prom inh 0.7%, HTT-AS act -9.4% and FH mod 3.6%.
For CCOc1ccc(NCc2cccn2-c2nnc(N3CCC(C(=O)NCc4ccccc4Cl)CC3)s2)cc1 the results were PMP22 txn -43.0%, S16 viability -9.1%, pS6 MEF inh -0.8%, HTT prom inh 22.4µM*, HTT-AS act -56.6% and FH mod -16.3%.
`CC1(C)CC[C@]2(C(=O)O)[C@H](O)C[C@]3(C)C(=CCC4[C@@]5(C)CC[C@H](O[C@@H]6O[C@H](CO[C@@H]7OC[C@H](O)[C@H](O)[C@H]7O[C@@H]7OC[C@@H](O)[C@H](O)[C@H]7O)[C@@H](O)[C@H](O)[C@H]6O[C@@H]6O[C@H](CO)[C@@H](O)[C@H](O)[C@H]6O)C(C)(C)C5CC[C@]43C)[C@@H]2C1` (some centres undefined) gave FH mod 3.6%[20.6 µM].
For CCOc1ccc(NC(=O)c2nc(S(=O)(=O)Cc3ccccc3F)ncc2Cl)cc1 the results were PMP22 txn 1.34µM*, S16 viability 5.01µM*, pS6 MEF inh 3.69µM*, HTT prom inh inconclusive, HTT-AS act -96.1% and FH mod -4.6%.
`CNC(=O)Nc1ccc(OC)c(NC(=O)NC(=O)c2cc(F)c(F)cc2Cl)c1` gave FH mod -16.6%.
`O=C(CCS(=O)(=O)c1nc(-c2cccs2)cc(C(F)(F)F)n1)Nc1cc(Br)ccc1O` gave PMP22 txn inconclusive, S16 viability 10µM*, pS6 MEF inh inconclusive, HTT prom inh inconclusive, HTT-AS act -93.2% and FH mod -6.3%.
Screening CCC(C(=O)Nc1ccc(C)c(Cl)c1)n1c(=O)c(-c2ccccc2NC(C)=O)nc2ccccc21 (centres undefined) returned PMP22 txn inconclusive, S16 viability -2.4%, pS6 MEF inh inconclusive, HTT prom inh 22.4µM*, HTT-AS act -43.9% and FH mod -28.0%.
Cc1c(Cl)ccc2sc(N3CCN(C(=O)CCS(=O)(=O)c4ccc(F)cc4)CC3)nc12 was read as PMP22 txn 11.9µM*, S16 viability inconclusive, pS6 MEF inh -18.5%, HTT prom inh inconclusive, HTT-AS act -48.6% and FH mod -26.1%.
Screening C[C@@H]1O[C@@H](O[C@H]2[C@H](OC(=O)[C@]34CCC(C)(C)C[C@H]3C3=CCC5[C@@]6(C)CC[C@H](O[C@@H]7O[C@H](CO[C@@H]8OC[C@H](O)[C@H](O)[C@H]8O[C@@H]8OC[C@@H](O)[C@H](O)[C@H]8O)[C@@H](O)[C@H](O)[C@H]7O)C(C)(C)C6CC[C@@]5(C)[C@]3(C)C[C@H]4O)O[C@H](CO)[C@@H](O)[C@@H]2O)[C@H](O[C@@H]2O[C@H](CO)[C@@H](O)[C@H](O)[C@H]2O)[C@H](O)[C@H]1O[C@@H]1OC[C@@H](O)[C@H](O[C@@H]2OC[C@@H](O)[C@H](O)[C@H]2O)[C@H]1O (some centres undefined) returned FH mod 9.0%[13.5 µM].
Screening CC(C)c1ccc(NC(=O)c2ccc(F)c(S(=O)(=O)N3CCc4ccccc4C3)c2)cc1 returned PMP22 txn -10.3%, S16 viability -1.4%, pS6 MEF inh 4.0%, HTT prom inh 11.2µM*, HTT-AS act -25.5% and FH mod -17.8%.
Cc1cccc(-c2noc(-c3ccc(N4CCN(C)CC4)c([N+](=O)[O-])c3)n2)c1 was read as PMP22 txn inconclusive, S16 viability 2.4%, pS6 MEF inh -0.2%, HTT prom inh 1.41µM*, HTT-AS act -72.8% and FH mod -34.4%.
